This is a sample that favours compounds with a hit; in the whole collection about 2.4% have one here.
ClpP mod: qHTS Assay for Activators of ClpP; ATP-dependent Clp protease proteolytic subunit (Bacillus subtilis (strain 168)), P80244; purified B. subtilis ClpP, FRET peptide cleavage, 20 min; Potency, µM (series often up to 57.5 µM), for the others: at the top dose activity change, negative = active; 340,000 compounds, 1.9% hits; AID 651965, 2013; active = well fitted falling curve with a large enough effect; inconclusive = small, poorly fitted or top-dose-only effect; inactive = no such curve, though single readings can be large or run the other way; also: the source files actives as falling curves though it sought activators and does not explain the sign; nearly all actives have a fitted effect of over 65% in size
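ClpP 10 microg/mL final, pH 8 Tris/KCl buffer with BSA, glycerol, Tween-20; compound pinned in; FRET-FV substrate; RT 20 min; Ex320/Em430; ΔFRET vs ADEP 5.8 microM, DMSO, no enzyme.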
Rango-impB inh: prevents formation of the Rango-importin beta complex; 340,000 compounds, 0.031% hits; Potency, µM (doses to about 92.2 µM), for inactives: top-dose inhibition of complex formation; AID 540263; Rango CFP/YFP FRET sensor + importin beta, 45 min; Q14974;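 also: 0% = DMSO wells and 100% = buffer wells lacking importin beta; nearly all actives have a fitted effect of over 15% in size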
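Inhibition scored from the CFP 486 nm/YFP 530 nm FRET ratio 45 min after adding 0.125 microM importin beta to 50 nM Rango biosensor preincubated 5 min with compound (room temperature, PBS with DTT, Tween-20, BSA). No-importin wells as positive control.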
PTAP TSG101 blk: blocks PTAP/TSG101 interaction to inhibit HIV-1 budding; Q99816; Fluorescence polarization, FITC-PTAP peptide / Tsg101 binding; Potency, µM (titrated, usually from 115 µM), without a hit: at the top dose activity change, negative = inhibition, most hits filed as inhibitors; 340,000 tested, under 10 active; AID 493005; active = well fitted inhibition curve with a large enough effect in the main read-out, with a control signal flat, not every such curve was filed as active; inconclusive = small, poorly fitted or top-dose-only effect, or effect the other way, or a change in a side signal; inactive = no such curve, though single readings can be large or run the other way; also: % of control where 0% means no effect
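Steps: Tsg101 binding domain dispensed (10 uM final), compounds pinned in DMSO, FITC-labeled PTAP-motif peptide added (50 nM final); after 20 min binding at room temperature, polarization measured.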
12-LOX inh: inhibitors of human 12S-lipoxygenase ALOX12; 580,000 compounds, 1.1% hits; P18054; purified 12hLO, xylenol orange hydroperoxide absorbance; Potency, µM (doses to about 108 µM), for the others: top-dose activity change, negative = inhibition, actives largely listed as inhibitors; active = well fitted curve in the direction sought with a large enough effect; inconclusive = small, poorly fitted or top-dose-only effect, or another doubt; inactive = no such curve, though single readings can be large; an effect the other way counts as inactive or inconclusive; also: % is scaled to controls: 0 for no effect and ±100 for the full control effect
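Purified human 12hLO (150 nM final) in 25 mM Hepes, 0.01% Triton X-100, pH 7.0 was preincubated 15 min at room temperature with compound. Then 40 uM arachidonic acid was added, 30 min. Hydroperoxide was read by Fe-XO absorbance ratio 573/405 nm.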
Rango release inh: inhibitors of RanGTP-induced Rango-importin beta complex dissociation; O95149+P62826; Biochemical FRET Rango-importin beta, RanGTP-induced dissociation; Potency, µM (series often up to 46.1 µM), inactives show at the highest dose activity change, negative = inhibition; 340,000 compounds, 0.071% hits; also: % of control where 0% means no effect; nearly all actives have a fitted effect of over 45% in size
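FRET read at 45 min, room temperature: inhibitors block the CFP/YFP signal rise when RanGTP (0.6 uM Ran, 2 mM GTP, 0.2 uM RCC1) frees Rango (0.1 uM) from importin beta (0.25 uM). Pre-read after 5 min compound exposure flags interference.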
TDP1 inh: blocks human tyrosyl-DNA phosphodiesterase 1. 350,000 compounds, 0.28% hits. Potency, µM (titrated, usually from 130 µM), for inactives: at the highest dose activity change, negative = inhibition, most hits filed as inhibitors. recombinant TDP1, AlphaScreen DNA substrate cleavage. Q9NUW8. AID 485290; active = well fitted curve in the direction sought with a large enough effect; inconclusive = small, poorly fitted or top-dose-only effect, or another doubt; inactive = no such curve, though single readings can be large; an effect the other way counts as inactive or inconclusive; also: % is scaled to controls: 0 for no effect and ±100 for the full control effect; nearly all actives have a fitted effect of over 40% in size
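Tdp1 1 nM final; 15 min RT w/ cpd; substrate 15 nM, 5 min; beads 10 ug/ml, 10 min; AlphaScreen read. Neg ctrl: no enzyme.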
An asterisk follows results filed as active; ? = inconclusive; · = no result shown; ! = not confirmed by another sample; [ ] = another dose, or the depositor's remark. Unless noted, calls follow the shape of the full dose curve. Potency is read from the fitted curve at half-maximal effect.

SMILES | ClpP mod | Rango-impB inh | PTAP TSG101 blk | 12-LOX inh | Rango release inh | TDP1 inh
COc1ccc(/C(C)=N/NC(=S)NCCc2ccccc2)cc1 | · | 0% | -4% | 0% | 7% | 10%
CCCCC(=O)Nc1ccc2oc(-c3cccnc3)nc2c1 | 18µM* | 6% | -2% | -12% | 0% | 4%
O=C(Nc1ccc2ncccc2c1)c1ccccc1Cl | 0% | 0% | -3% | 45µM* | -5% | -3%
COC(=O)c1sc2ccccc2c1NC(=O)c1cccs1 | -4% | 5% | -1% | -3% | 5% | 0%
CC1=C[C@@H](CN(C)C)[C@H](C(C)C)C[C@H]1Cc1nc2c(C)cccc2[nH]1 | · | · | · | 114%[176 µM] | · | ·
N#CC(c1ccncc1)(c1ncc(C(F)(F)F)cc1Cl)N1CCOCC1 (configuration not stated) | · | -2% | 0% | 45µM* | 0% | 5%
CN1Cc2ncnc(N3CCOCC3)c2CN(C2CCCCC2)C1=O | · | · | · | -3%[176 µM] | · | ·
CCOC(=O)c1cc(-c2ccccc2C)nn1Cc1cc(CC)no1 | 0% | 0% | 2% | 7.9µM* | 9% | 56µM*
COc1ccc(-n2c(COc3cccc(C)c3)n[nH]c2=S)cc1 | · | -5% | -5% | 8.9µM* | -12% | ·
Cc1occc1C(=O)Nc1sc2c(c1C(N)=O)CCCCC2 | -17% | -5% | -5% | -12% | -21% | 2%
Clc1ccc(NCc2nc3ccccc3n2CCOc2ccccc2)cc1 | 4% | · | · | 1% | · | 9%
Cc1ccc(-c2cc(C(=O)N3CCCC(C(F)(F)F)C3)c3ccccc3n2)o1 (configuration not stated) | 16µM* | 0% | -2% | 7.9µM*! | 2% | ·
CCOC(=O)c1cc2c(=O)n3cccc(C)c3nc2n(CCCOC)c1=NC(=O)c1cccnc1 | 16µM* | ? | -8% | 1% | ? | 1%
Cn1cnnc1-c1nn(C)c2c1CN(C(=O)c1nn(C)c3ccccc13)CC2 | · | · | · | 21% | · | ·
c1csc(CNc2nc(-c3ccoc3)nc3ccccc23)c1 | · | · | · | 10µM* | · | ·
COc1cccc(-c2nc(/C=C(/CCC(=O)O)c3nc4ccccc4s3)cs2)c1 | · | · | · | 25% | · | ·
O=C(O)c1ccc(COc2ccc3c4c(c(=O)oc3c2)CCC4)o1 | 2.5µM* | 0% | -5% | -1% | -2% | ·
CCCCC(=O)NC(=S)Nc1cc(C(=O)O)ccc1OC | · | 0% | -4% | ? | 3% | 1%
COc1ccc(S(=O)(=O)Nc2nc3ccccc3nc2Nc2cccc(C(=O)O)c2)cc1 | -29% | -1% | -5% | 15% | -8% | 5%
O=C(OCC(c1ccccc1)c1ccccc1)c1cccnc1 | · | · | · | 2% | · | ·
COc1ccccc1CNCc1cc(OC)c(OC)cc1OC | -2% | -7% | -1% | ? | -1% | -5%
CN1CCc2c1nc1ccccc1c2NC(=O)CN1CCCC1 | · | 6% | -11% | 6% | 0% | ·
COc1ccc(S(=O)(=O)N2CCN(CC(=O)Nc3c(C)n[nH]c3C)CC2)cc1OC | -1% | 2% | 0% | 0.56µM* | 1% | 1%
O=[N+]([O-])c1ccccc1C=NNc1ccccc1 | · | -1% | -6% | 20µM* | 1% | ·
NCCc1cccc(CN2CCCC(COc3ccccc3F)C2)c1 (configuration not stated) | · | · | · | 54% | · | ·
SMILES | ClpP mod | Rango-impB inh | PTAP TSG101 blk | 12-LOX inh | Rango release inh | TDP1 inh
COCCN1C[C@H]2CN(Cc3ccc(C(=O)O)cc3)CCN2C1=O | · | · | · | 28µM* | · | ·
Cc1ccc(Cn2c(C3CCN(C(=O)c4cccc(F)c4)CC3)n[nH]c2=O)cc1 | · | · | · | 45µM* | · | ·
O=C1O[C@H](CN2CCOCC2)CN1/N=C\c1ccc([N+](=O)[O-])o1 | · | · | · | · | · | 11%[21 µM]
CC(C)c1cccc(-c2csc(C(O)c3ccco3)n2)c1 (configuration not stated) | 1% | · | · | 14µM* | · | ·
Cn1c(-c2ccc(N)cc2)nc2ccccc21 | 2.8µM*! | 4% | -2% | 340% | -11% | -1%
CCOC(=O)Nc1ccc2c(c1)N(C(=O)CN1CCN(C)CC1)c1ccccc1CC2 | 1% | 0% | -4% | 5µM* | -6% | ·
CCc1ccc(C2c3c(-c4ccccc4)n[nH]c3C(=O)N2c2ccc(C(=O)O)cc2)cc1 (configuration not stated) | 0% | · | · | 40µM* | · | 5%
COc1ccc(CNC(=O)Cn2ccn3nc(-c4ccccc4)c(CO)c3c2=O)cc1OC | · | · | · | 29% | · | ·
Cc1ccc(-c2[nH]n3c(=O)c4c(nc3c2C)CCCC4)cc1 | ? | -2% | -3% | -7% | -6% | -1%
O=C1c2cccc3c(Cl)ccc(c23)C(=O)N1O | -7% | -1% | -8% | ? | -2% | 22µM*
c1ccc(O[C@H]2COCCN(CC3CC3)C2)cc1 | · | · | · | 19%[176 µM] | · | ·
Cc1ccc(NC(=O)C2=Cc3sc4c(c3CS2)CCCC4)cc1C | · | · | · | 7.1µM* | · | ·
CCOc1ccc(CC(=O)N/N=C/c2cccnc2)cc1 | 16µM* | -1% | -9% | 135% | -4% | 0%
Cc1ccccc1NC(=O)Nc1ccc2nc(N3CCN(C)CC3)cc(C)c2c1 | -1% | · | · | ? | · | 2%
O=C(O)c1ccccc1NC(=O)N1c2ccccc2Sc2ccccc21 | 4% | · | · | ? | · | 3%[12.3 µM]
CN1CCN(C)c2cnc(-c3ccc(C(=O)N(C)C)cc3)cc2C1 | · | · | · | 28%[176 µM] | · | ·
CCOC(=O)COc1ccc2c(c1)C(=O)CC1(CCCCC1)O2 | 28µM* | -4% | -2% | -4% | -3% | 0%
Cc1ccc(-n2nnc(-c3nsc(NC(=O)c4ccc(Cl)cc4)n3)c2C)cc1F | · | · | · | -14% | · | ·

Source: PubChem BioAssay
